Assay results taken from PubChem BioAssay (NCATS).
The source made the active and inactive calls. The call rests on the fitted dose curve.

How the values were obtained:
Test in all cases: Confirmatory Screen for Target Class Profiling of Small Molecule Inhibitors of Methyltransferases (AID 1745852); on activity change, negative = inhibition: on the % scale 0 is the no-effect control and ±100 the full control effect
[1] = target: Catechol O-methyltransferase (Homo sapiens) (UniProt P21964); conditions: MTase-Glo luminescence, SAH detection, recombinant enzyme; measured here: COMT max response; stronger effect = lower value
[2] = target: Guanidinoacetate N-methyltransferase (Homo sapiens) (UniProt Q14353); conditions: MTase-Glo luminescence, SAH detection, recombinant enzyme; activity change, negative = inhibition: at 57.3 µM (top of the series) unless noted; series mostly up to 57.3 µM
[3] = target: Nicotinamide N-methyltransferase (Homo sapiens) (UniProt P40261); conditions: MTase-Glo luminescence, SAH detection, recombinant enzyme; measured here: NNMT max response; stronger effect = lower value
[4] = target: Phenylethanolamine N-methyltransferase (Homo sapiens) (UniProt P11086); conditions: MTase-Glo luminescence, SAH detection, recombinant enzyme; measured here: PNMT max response; stronger effect = lower value
Potency means the concentration at half of the fitted maximal effect.

Nicotinamide N-methyltransferase (Homo sapiens), sequence (P40261 whole entry, looked up): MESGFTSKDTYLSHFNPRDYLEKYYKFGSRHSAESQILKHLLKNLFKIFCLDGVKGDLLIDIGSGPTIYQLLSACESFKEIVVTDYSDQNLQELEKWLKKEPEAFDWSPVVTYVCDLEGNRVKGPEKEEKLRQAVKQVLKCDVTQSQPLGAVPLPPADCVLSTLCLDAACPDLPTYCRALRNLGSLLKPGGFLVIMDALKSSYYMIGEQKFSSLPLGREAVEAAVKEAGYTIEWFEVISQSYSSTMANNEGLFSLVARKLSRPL
Phenylethanolamine N-methyltransferase (Homo sapiens), sequence (P11086 whole entry, looked up): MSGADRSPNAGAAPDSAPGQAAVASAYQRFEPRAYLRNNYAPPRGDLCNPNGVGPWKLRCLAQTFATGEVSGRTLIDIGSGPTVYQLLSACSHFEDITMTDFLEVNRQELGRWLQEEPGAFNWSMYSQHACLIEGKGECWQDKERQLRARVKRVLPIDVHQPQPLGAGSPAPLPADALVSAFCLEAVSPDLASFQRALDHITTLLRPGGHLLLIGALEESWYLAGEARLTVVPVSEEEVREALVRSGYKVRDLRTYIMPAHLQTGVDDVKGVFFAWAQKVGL
Catechol O-methyltransferase (Homo sapiens), sequence (P21964 whole entry, looked up): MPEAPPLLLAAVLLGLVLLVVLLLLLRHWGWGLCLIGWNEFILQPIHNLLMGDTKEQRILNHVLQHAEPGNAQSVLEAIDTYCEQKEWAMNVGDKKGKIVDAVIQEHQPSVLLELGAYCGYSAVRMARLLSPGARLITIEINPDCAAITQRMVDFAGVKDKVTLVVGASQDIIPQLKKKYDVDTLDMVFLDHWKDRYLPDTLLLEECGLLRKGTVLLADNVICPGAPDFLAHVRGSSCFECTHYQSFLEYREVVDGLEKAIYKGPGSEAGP

SMILES	activity [1]	activity change, negative = inhibition [2]	activity [3]	activity [4]	Potency [2]
COc1cccc2c1OCCCN(c1cc(C3CC(O)C3)nc(N)n1)C2 (centres undefined)	5.04%	6.51%	3.54%	4.23%	–
COc1ccc2c(c1)C(CN1CCN(c3ccc4oc(C(=O)O)cc4c3Cl)CC1)=CC(C)(C)CO2	-4.38%	0.273%	-9.6%	3.5%	–
CC1CCN(CCCNC(=O)C2CCc3sc(C(=O)N4CCCC4)cc3C2)CC1 (centres undefined)	4.14%	6.27%	-0.224%	4.65%	–
COc1ccc(CCNc2nc3c(-c4cccc(F)c4)nnn3c3ccccc23)cc1OC	-7.47%	-8.63%	-5.65%	-3.23%	–
CCCCNC(=O)c1cccc(-c2cc(N3CCN(C)CC3)nc(N)n2)c1	-2.86%	-5.28%	-3.76%	-4.09%	–
Cc1nc(NC(=O)C2CC(=O)N(c3n[nH]c4cc(Br)ccc34)C2)sc1C (centres undefined)	11.1%	3.17%	-94.1%	7.69%	–
c1ccc(CNc2cc(-c3cc(N4CCCCC4)ncn3)c3cc[nH]c3n2)nc1	-16.9%	-13.9%	-28.9%	-32%	–
COc1ccc2[nH]c(CNc3cc(C4CC(N)C4)nc(C)n3)cc2c1 (centres undefined)	-1.03%	1.53%	-9.73%	3.97%	–
O=C(c1ccc(C(F)(F)F)cc1)N1CCCC(C(=O)N2CCC(c3nc4ccncc4[nH]3)CC2)C1 (centres undefined)	9.15%	6.72%	-28.9%	9.23%	–
Cc1ccc(NC(=O)CSc2nnc3n(CC(C)C)c(=O)c4ccccc4n23)cc1	1.84%	–	-8.6%	-2.78%	inactive
COc1cccc(CN2CCCC3(CCN(c4cc(C)nc(N)n4)C3)C2)c1OC (centres undefined)	-4.01%	-7.75%	-4.87%	-3.6%	–
O=C(Nc1ccc2c(N3CCCCC3)ncnc2c1)c1ccccc1C(F)(F)F	-15.7%	-6.31%	-10.2%	-19.5%	–
O=C(NCCc1ccccc1)c1ccc(CN2C(=O)CCn3nc(-c4ccccc4)cc32)cc1	-6.47%	0.906%	-28.8%	-5.57%	–
Cc1cnc(CCNC(=O)Nc2ccc3c(c2)OCCO3)n1C1CCC1	2.74%	-0.0713%	-5.7%	1.37%	–
O=C(Cc1ccsc1)Nc1ccc2c(N3CCCC3)ncnc2c1	0.696%	4.54%	3.05%	-6.83%	–
CCN(CC)CCCNC(=O)CCc1nnc2n(CCc3ccccc3)c(=O)c3ccccc3n12	-3.69%	-1.16%	-11.7%	2.52%	–

SMILES	activity [1]	activity change, negative = inhibition [2]	activity [3]	activity [4]	Potency [2]
Cc1ccccc1-c1[nH]nc2ncc(-c3c(C)noc3C)nc12	-14.4%	-10.5% [at 85.7 µM]	-31.8%	-28.1%	–
CC(C)CCn1c(=O)c2ccccc2n2c(CCC(=O)N3CCN(c4ccc(F)cc4)CC3)nnc12	1.78%	0%	-61.2%	-6.79%	–
CCCC1c2cccn2CCN1C(=O)Nc1cccc(C(F)(F)F)c1 (centres undefined)	-5.53%	-0.7%	-7.32%	-5.65%	–
Cn1ccc(Nc2cc3c(cn2)CN(CCc2ccccc2)CCN3)n1	-0.459%	-0.578% [at 85.7 µM]	-5.86%	-38.8%	–
Cc1cc(C)c(CNC(=O)c2cc(-c3cnn(C)c3C)cc3c2OCCN3C)c(=O)[nH]1	-62.4%	–	-51.4%	-75.2%	39.3 µM (active)
Cn1cc(-c2cc3c(ccn3Cc3ccncc3)c(N3CCOCC3)n2)cn1	-2.2%	-2.92% [at 85.7 µM]	-4.04%	-7.43%	–
Cc1nc2c3ccccc3n3c(CCCC(=O)NCCCN(C)Cc4ccccc4)nnc3n2n1	-2.29%	0%	-3.81%	-3.01%	–
CCOC(=O)c1ccc(NC(=O)Cn2c(=O)oc3cc(S(=O)(=O)N4CCCC4)ccc32)cc1	-7.51%	-4.51%	-9.52%	-37.8%	–
O=C(NCc1ccccc1)c1ccc2c(=O)nc3c(-c4ccccc4F)n[nH]n3c2c1	-13.3%	–	-8.4%	-13.5%	0.121 µM (active)
CCN(CC)CCCNC(=O)CCc1nnc2n(Cc3ccc(Cl)cc3)c(=O)c3ccccc3n12	4.07%	0%	-5.57%	0%	–
COC1CCN(c2cc(-c3ccsc3)nc3c(C)noc23)CC1	-4.15%	-0.422% [at 85.7 µM]	-17%	-10.4%	–
COc1ccc(CCNC(=O)c2ccc3c(=O)[nH]c4c(C(=O)NCC5CCCO5)sc(=S)n4c3c2)cc1OC (centres undefined)	-41.4%	–	-23.3%	-16.5%	27.1 µM (active)
CC(C)NC(=O)c1ccccc1OCC1CCCN(Cc2cn(C)c3ccccc23)C1 (centres undefined)	8.45%	14.4%	4.67%	10.4%	–
Cc1cc(C)c(NS(=O)(=O)c2ccc3c(c2)n(C)c(=O)n3C)c(C)c1	0.505%	0%	-39.4%	0.178%	–
Cc1cc(-c2nc3ccncc3[nH]2)c(C)[nH]1	-4.56%	3.2% [at 114 µM]	-25.8%	-11.2%	–
